{"source": "PubChem BioAssay (NCATS)", "note": "Where “and” joins values, the source holds several entries; their conditions need not be identical. Identical values can stand only once. Results filed as inconclusive are left out. A structure can be active in one record and inactive in another. Calls of active or inactive are those of the source. Calls follow the shape of the dose curve; as a rule, active = well fitted curve in the direction sought with a large enough effect; inconclusive = small, poorly fitted or top-dose-only effect, or another doubt; inactive = no such curve, though single readings can be large; an effect the other way counts as inactive or inconclusive. Potency is read from the fitted curve at half-maximal effect."}
{"molecular_target": "Peroxisome proliferator-activated receptor alpha (Homo sapiens) (UniProt Q07869)", "sequence (Q07869 whole entry, looked up)": "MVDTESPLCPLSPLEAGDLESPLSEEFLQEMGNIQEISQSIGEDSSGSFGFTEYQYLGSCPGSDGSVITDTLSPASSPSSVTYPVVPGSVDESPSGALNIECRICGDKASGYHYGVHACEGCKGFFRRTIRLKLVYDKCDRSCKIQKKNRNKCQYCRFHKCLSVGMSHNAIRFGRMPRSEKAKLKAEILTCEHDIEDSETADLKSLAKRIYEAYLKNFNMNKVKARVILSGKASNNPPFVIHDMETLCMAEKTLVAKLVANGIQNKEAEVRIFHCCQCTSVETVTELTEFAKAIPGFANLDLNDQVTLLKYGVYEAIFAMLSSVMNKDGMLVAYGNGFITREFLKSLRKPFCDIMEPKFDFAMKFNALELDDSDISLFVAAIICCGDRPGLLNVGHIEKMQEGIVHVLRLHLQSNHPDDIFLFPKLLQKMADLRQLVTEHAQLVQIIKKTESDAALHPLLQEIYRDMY", "experiment": "qHTS assay for small molecule agonists of the peroxisome proliferator-activated receptor alpha (PPARalpha) signaling pathway (AID 651778); as to max response: % of control where 0% means no effect", "details": "PathHunter PPARalpha complementation, chemiluminescence, 6 h; max response: stronger effect = higher value", "summary_of_the_method": "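Cells plated at 2,000/well and held overnight at 37 C, 5% CO2, then compound added by pin tool for 6 hr; after PathHunter detection reagent and 60 min at room temperature, chemiluminescence from enzyme complementation was read.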"}
{"compound": "CC[C@H](C)C(=O)O[C@H]1C[C@@H](C)C=C2C=C[C@H](C)[C@H](CC[C@@H]3C[C@@H](O)CC(=O)O3)[C@H]21", "max response": "1.65% (inactive)"}
{"compound": "CC(=O)Oc1ccccc1C(=O)Nc1ncc([N+](=O)[O-])s1", "max response": "-4.4% (inactive)"}
{"compound": "CC(=O)CC(c1ccccc1)c1c(O)c2ccccc2oc1=O", "note": "(stereo not given)", "max response": "-0.925% (inactive)"}
{"compound": "Cc1noc(NS(=O)(=O)c2ccc(N)cc2)c1C", "max response": "0.0609% (inactive) and -2.74% (inactive)"}
{"compound": "S=P(N1CC1)(N1CC1)N1CC1", "max response": "-1.18% (inactive)"}
{"compound": "Cc1nnc(NS(=O)(=O)c2ccc(N)cc2)s1", "max response": "6.59% (inactive)"}
{"compound": "N=C(N)c1ccc(OCCCCCOc2ccc(C(=N)N)cc2)cc1", "max response": "-3.05% (inactive) and -5.88% (inactive)"}
{"compound": "OC(Cn1cncn1)(Cn1cncn1)c1ccc(F)cc1F", "max response": "-1.95% (inactive)"}
{"compound": "Cc1ccnc2c1NC(=O)c1cccnc1N2C1CC1", "max response": "-3.94% (inactive)"}
{"compound": "NC(N)=NC(N)=NCCc1ccccc1", "Potency": "35.5 µM (active)", "max response": "-1.6% (inactive)"}
{"compound": "Cc1ncc([N+](=O)[O-])n1CCO", "max response": "-0.879% (inactive)"}
{"compound": "CN(C)c1ccc(C(=C2C=CC(=[N+](C)C)C=C2)c2ccc(N(C)C)cc2)cc1", "max response": "-11.8% (inactive) and -11.3% (inactive)"}
{"compound": "C[C@]12C=CC(=O)C=C1CC[C@@H]1[C@@H]2C(=O)C[C@@]2(C)[C@H]1CC[C@]2(O)C(=O)CO", "max response": "-2.07% (inactive)"}
{"compound": "NNC(=O)c1ccncc1", "max response": "-1.45% (inactive)"}
{"compound": "CC1=NN(c2ccccc2)C(=O)C1", "max response": "-0.816% (inactive) and -5.33% (inactive)"}
{"compound": "CCc1cc(C(N)=S)ccn1", "max response": "-3.66% (inactive) and -3.46% (inactive)"}
{"compound": "Cc1cc(NS(=O)(=O)c2ccc(N)cc2)no1", "max response": "-1.17% (inactive)"}
{"compound": "O=C(O)c1cc(=O)[nH]c(=O)[nH]1", "max response": "-0.877% (inactive)"}
{"compound": "COc1ccc2cc3[n+](cc2c1OC)CCc1cc2c(cc1-3)OCO2", "max response": "-3.31% (inactive)"}
{"compound": "O=C(N[C@H](CO)[C@H](O)c1ccc([N+](=O)[O-])cc1)C(Cl)Cl", "max response": "0.618% (inactive) and -1.35% (inactive)"}
{"molecular_target": "Nuclear receptor ROR-gamma (Homo sapiens) (UniProt P51449)", "sequence (P51449 whole entry, looked up)": "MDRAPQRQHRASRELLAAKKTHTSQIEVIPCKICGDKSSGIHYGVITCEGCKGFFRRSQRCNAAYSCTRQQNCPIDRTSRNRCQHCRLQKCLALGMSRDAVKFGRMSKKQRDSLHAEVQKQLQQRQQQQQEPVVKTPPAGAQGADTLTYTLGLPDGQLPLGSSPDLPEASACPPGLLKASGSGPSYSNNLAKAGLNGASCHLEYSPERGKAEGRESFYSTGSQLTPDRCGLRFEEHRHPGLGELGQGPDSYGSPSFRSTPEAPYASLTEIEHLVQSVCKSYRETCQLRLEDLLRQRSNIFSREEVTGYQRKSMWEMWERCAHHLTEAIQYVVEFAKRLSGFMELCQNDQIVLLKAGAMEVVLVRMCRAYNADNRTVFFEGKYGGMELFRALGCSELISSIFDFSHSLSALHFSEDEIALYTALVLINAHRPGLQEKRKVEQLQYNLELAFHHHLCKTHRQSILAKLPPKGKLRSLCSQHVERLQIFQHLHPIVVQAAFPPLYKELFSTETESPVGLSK", "experiment": "qHTS assay for small molecule antagonists of the retinoid-related orphan receptor gamma (ROR-gamma) signaling pathway (AID 651802); also: nearly all actives have a fitted effect of over 60% in size;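 as to activity change, negative = inhibition: CHO cells with doxycycline-induced ROR-gamma expression; luciferase reporter luminescence driven by ROR response element; % is scaled to controls: 0 for no effect and ±100 for the full control effect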", "details": "ROR-gamma antagonist cell reporter assay; series mostly up to 92.2 µM; activity change, negative = inhibition: at the top concentration", "summary_of_the_method": "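Luminescence (One-Glo, 30 min RT) measured 16 h after compound addition and doxycycline induction at 37C. Reporter: RORE-luciferase under TET-inducible ROR-gamma in CHO cells.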"}
{"compound": "CC[C@H](C)C(=O)O[C@H]1C[C@@H](C)C=C2C=C[C@H](C)[C@H](CC[C@@H]3C[C@@H](O)CC(=O)O3)[C@H]21", "Potency": "4.73 µM (active)"}
{"compound": "Cc1nnc(NS(=O)(=O)c2ccc(N)cc2)s1", "activity change, negative = inhibition": "-9.49% (inactive)"}
{"compound": "Cc1ccnc2c1NC(=O)c1cccnc1N2C1CC1", "activity change, negative = inhibition": "5.28% (inactive)"}
{"compound": "NC(N)=NC(N)=NCCc1ccccc1", "Potency": "16.8 µM (active)"}
{"compound": "Cc1ncc([N+](=O)[O-])n1CCO", "activity change, negative = inhibition": "4.79% (inactive)"}
{"compound": "CN(C)c1ccc(C(=C2C=CC(=[N+](C)C)C=C2)c2ccc(N(C)C)cc2)cc1", "Potency": "2.37 µM (active)"}
{"compound": "C[C@]12C=CC(=O)C=C1CC[C@@H]1[C@@H]2C(=O)C[C@@]2(C)[C@H]1CC[C@]2(O)C(=O)CO", "activity change, negative = inhibition": "-11.5% (inactive)"}
{"compound": "NNC(=O)c1ccncc1", "activity change, negative = inhibition": "-21.1% (inactive)"}
{"compound": "CC1=NN(c2ccccc2)C(=O)C1", "activity change, negative = inhibition": "16.7% (inactive)"}
{"compound": "CCc1cc(C(N)=S)ccn1", "activity change, negative = inhibition": "35% (inactive)"}
{"compound": "Cc1cc(NS(=O)(=O)c2ccc(N)cc2)no1", "activity change, negative = inhibition": "2.6% (inactive)"}
{"compound": "O=C(O)c1cc(=O)[nH]c(=O)[nH]1", "activity change, negative = inhibition": "-0.34% (inactive)"}
{"compound": "COc1ccc2cc3[n+](cc2c1OC)CCc1cc2c(cc1-3)OCO2", "activity change, negative = inhibition": "-27.8% (inactive)"}
{"compound": "O=C(N[C@H](CO)[C@H](O)c1ccc([N+](=O)[O-])cc1)C(Cl)Cl", "activity change, negative = inhibition": "15.7% (inactive)"}
